Screens deposited in PubChem BioAssay by National Center for Advancing Translational Sciences (NCATS).
DRD3 agonist: agonists of human D3 dopamine receptor; P35462; D3R DiscoveRx beta-arrestin cells, luminescence, 90 min; max activation, %; actives 0.58% (n = 410,000); AID 652048; in the data active = max activation above about 30%
Target sequence (P35462 whole entry, looked up): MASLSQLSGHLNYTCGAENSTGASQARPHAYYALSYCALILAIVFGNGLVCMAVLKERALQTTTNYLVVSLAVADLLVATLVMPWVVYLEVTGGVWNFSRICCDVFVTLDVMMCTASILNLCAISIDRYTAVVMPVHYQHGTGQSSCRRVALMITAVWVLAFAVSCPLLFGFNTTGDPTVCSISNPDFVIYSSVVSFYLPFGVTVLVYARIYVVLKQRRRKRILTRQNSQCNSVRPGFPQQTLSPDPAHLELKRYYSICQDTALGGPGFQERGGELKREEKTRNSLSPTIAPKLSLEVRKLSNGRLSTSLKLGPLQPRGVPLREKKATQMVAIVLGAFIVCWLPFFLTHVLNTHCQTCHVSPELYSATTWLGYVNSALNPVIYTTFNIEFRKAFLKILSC
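Agonist-mode cell screen: cells plated at 1500/well and incubated overnight at 37 °C, then exposed to library compounds for 90 min at 37 °C. Detection reagent was added for 30–60 min at room temperature, and luminescence was read.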
IL1B secr inh: inhibitors of inflammasome signaling (IL-1 beta secretion). THP-1 LPS/ATP IL-1B secretion, AlphaLISA, 16 h; hits give low values. activity change, % at 57.5 µM. actives 4.7% (n = 360,000). AID 743279; in the data active = activity change below about -50%; inconclusive = mostly about -30% to -49%
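THP-1 cells pretreated 1 hr with compounds (up to 57.5 uM final), then stimulated with LPS (250 ng/mL final) plus ATP (1.25 mM final); secreted IL-1B measured by AlphaLISA after 16 hr, decreased signal indicating inhibition.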
DRD3 antagonist: antagonists of human D3 dopamine receptor. P35462. D3R cells, DiscoveRx beta-arrestin luminescence, antagonist mode; hits give low values. max response, negative = inhibition, %. actives 2.5% (n = 360,000); in the data active = max response below about -50%; inconclusive = no clear call, values can overlap the other calls
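Cells plated overnight at 1500 cells/well, then exposed to library compounds with dopamine controls for 90 minutes at 37 degrees C. DiscoveRx reagent added for 30–60 minutes at room temperature; luminescence read, quantitative HTS format.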
TDP1 cell noCPT: qHTS for Inhibitors of human tyrosyl-DNA phosphodiesterase 1 (TDP1): qHTS in cells in absence of CPT; Potency, µM (top dose mostly 46.2 µM), hits mostly inhibitors; actives 15% (n = 420,000); DT40 Tdp1-/- hTDP1 cells, no CPT, ATP luminescence, 48 h; AID 686978, 2013; also: nearly all actives have a fitted effect of over 55% in size
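Stably hTDP1-transfected Tdp1-null chicken DT40 cells were treated with library compounds minus camptothecin and grown for at least 48 hr at 37 °C, after which cellular ATP was quantified by luminescence.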
ClpP mod: qHTS Assay for Activators of ClpP; ATP-dependent Clp protease proteolytic subunit (Bacillus subtilis (strain 168)), P80244; purified B. subtilis ClpP, FRET peptide cleavage, 20 min; Potency, µM (titrated, usually from 57.5 µM); actives 1.9% (n = 340,000); active = well fitted falling curve with a large enough effect; inconclusive = small, poorly fitted or top-dose-only effect; inactive = no such curve, though single readings can be large or run the other way; also: the source files actives as falling curves though it sought activators and does not explain the sign; nearly all actives have a fitted effect of over 65% in size
Target sequence (P80244 whole entry, looked up): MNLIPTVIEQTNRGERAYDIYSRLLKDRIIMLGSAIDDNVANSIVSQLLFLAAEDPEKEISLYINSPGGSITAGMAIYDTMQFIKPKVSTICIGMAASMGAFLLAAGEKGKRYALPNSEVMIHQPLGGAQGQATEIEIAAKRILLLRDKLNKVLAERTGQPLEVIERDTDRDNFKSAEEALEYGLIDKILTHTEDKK
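Buffer: 100 mM Tris/HCl pH8, 100 mM KCl, 0.05% low protease BSA, 2.5% glycerol, 0.01% Tween-20. ClpP 10 microg/mL final; 20 min RT; delta FRET normalized to ADEP and DMSO controls.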
DT40 TDP1 CPT: growth inhibition of DT40 Tdp1-/-;hTDP1 cells with camptothecin (screen for TDP1 inhibitors) | chicken DT40 Tdp1-/-;hTDP1 cells + 20 nM CPT, ATP luminescence, 48 h | Potency, µM (series often up to 46.2 µM), actives largely listed as inhibitors | actives 12% (n = 420,000) | AID 686979; also: nearly all actives have a fitted effect of over 55% in size
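Cell growth measured by CellTiter-Glo luminescence after a minimum 48 h, 37 C compound exposure with 20 nM CPT in Tdp1-knockout DT40 cells stably expressing hTDP1, seeded 400/well; qHTS titration format.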
Hits are given with their value; - = inactive; ? = inconclusive; . = no result given. Only some compounds are listed: those with a hit (about 21% of all), similar ones and a draw of the others. Unless noted, calls follow the shape of the dose curve; as a rule, active = well fitted inhibition curve with a large enough effect; inconclusive = small, poorly fitted or top-dose-only effect; inactive = flat fitted curve, though single readings scatter.

SMILES | DRD3 agonist | IL1B secr inh | DRD3 antagonist | TDP1 cell noCPT | ClpP mod | DT40 TDP1 CPT
Cc1ccc(S(=O)(=O)N2CCN(C(=O)C3CCN(C(=O)c4ccccc4C)CC3)CC2)cc1C | - | - | - | ? | . | ?
CCOCCCN1C(=O)CN(C2CCC(C)CC2)C(=O)C1c1ccc(C)cc1 (centres undefined) | - | - | - | 2.31µM | . | ?
Cc1ccc(SCc2cc(=O)n(C)[nH]2)cc1 | - | - | - | - | - | -
CCc1nnc(NC(=O)C2CCCN2C(=O)Nc2ccc(C)cc2)s1 (centres undefined) | - | - | - | - | . | -
COc1cc(C2C(=O)N(C3CCCCC3)CC(=O)N2Cc2ccc(C)cc2)ccc1OC(C)C (centres undefined) | - | . | . | ? | - | ?
CC1CCN(c2ccc(S(=O)(=O)N3CCC(C)CC3)cc2N)CC1 | - | - | - | 16µM | - | 21µM
C[C@H]1CN=C(N(C)C)N1CCCC1CCCCC1 | - | - | - | 16µM | - | 21µM
Cc1cc(-c2cccc([N+](=O)[O-])c2)nc2ccccc12 | - | - | - | - | - | -
COc1ccc(NC(=O)Cn2ncc3c2-c2ccccc2OC3)cc1Cl | - | . | . | 15µM | - | ?
CCc1nc(N2CCN(S(=O)(=O)c3ccc(Br)cc3)CC2)c2c(C)c(C)sc2n1 | - | - | - | 23µM | - | ?
Cc1ccc(S(=O)(=O)N2C[C@@H]3[C@H]4CC[C@H](C4)[C@@H]3[C@@H](C)[C@H]2c2ccco2)cc1 | - | - | - | 15µM | - | 15µM
Cc1cc(SCC(=O)N2CCC(c3noc4ccc(F)cc34)CC2)nc2ccccc12 | - | ? | - | ? | - | 23µM
Cc1ccsc1/C=N/NC(=O)c1ccc(-n2cccc2)cc1 | - | - | - | - | . | -
COc1c(C)cc(S(=O)(=O)Nc2cccc(-c3ccc(N4CCOCC4)nn3)c2)c(C)c1C | - | . | . | ? | ? | 23µM
N#Cc1ccc(OCC(O)CN2CCN(CC(O)COc3ccc(C#N)cc3)CC2)cc1 (centres undefined) | - | - | - | 26µM | . | ?
CCCCCCn1cc(CN2CC(N3CCN(C4CCN(C)CC4)CC3)CS2(=O)=O)nn1 (centres undefined) | - | - | - | - | - | -
O=C(Nc1ncc([N+](=O)[O-])s1)c1ccccc1Br | - | - | - | 18µM | - | 21µM
COc1ccccc1/C=N/Nc1cc(C)nc2ccc(C)cc12 | - | - | - | - | . | ?
O=C1NC(=S)S/C1=C\c1ccc(SCc2ccccc2)o1 | - | - | - | ? | - | -
CN(C)S(=O)(=O)N1CCC(Oc2cccc(C(=O)NC3CCCCCC3)c2)CC1 | - | - | - | 15µM | - | 18µM
CCN(CC)c1ncnc2c1ncn2[C@H]1CN(Cc2ccncc2)C[C@@H](CO)O1 | - | - | - | ? | - | -
Cc1cc(C(=O)NNC(=O)COc2ccccc2Cl)n[nH]1 | - | - | - | - | . | -
Cc1cccc(C)c1-n1nnnc1C1(Nc2ccccc2)CCCCC1 | - | ? | - | ? | - | ?
CCC1CCCCN1CCCNC(=O)C1CCC(CNS(=O)(=O)c2c(C)cc(C)cc2C)CC1 (centres undefined) | - | - | - | ? | - | 29.1µM
COc1cccc(-c2nc(C(N)=O)c3[nH]c(=O)n(-c4cccc(Cl)c4)c3n2)c1OC | - | - | - | - | - | -
SMILES | DRD3 agonist | IL1B secr inh | DRD3 antagonist | TDP1 cell noCPT | ClpP mod | DT40 TDP1 CPT
S=C(c1ccc(-c2ccccc2Cl)o1)N1CCOCC1 | - | -91 | - | ? | - | ?
Cc1ccc(C(=O)N2C3C=CC(C3)C2(C(F)(F)F)C(F)(F)F)cc1 (centres undefined) | - | - | - | - | - | -
CCOC(=O)C1=C(COc2ccccc2)NC(=O)NC1c1cccc([N+](=O)[O-])c1 (centres undefined) | - | ? | - | - | - | -
COc1ccc(NC(=O)CN(C)S(=O)(=O)c2ccc(C(=O)N3CCOCC3)s2)cc1 | - | . | . | - | - | ?
Cc1c(Cl)ccc2sc(N3CCN(C(=O)C4=COCCO4)CC3)nc12 | - | -61 | - | ? | - | ?
CCN(CC)C(=O)c1cccc(-c2csc(C(O)c3ccc(F)cc3)n2)c1 (centres undefined) | - | - | - | ? | - | 15µM
COc1ccc(C(=O)/C(Br)=C\C(=O)O)cc1 | - | . | . | ? | . | 2.7µM
Cc1ccc(CNC(=O)c2cc(=O)c3cc(C)ccc3o2)cc1 | - | - | - | - | ? | -
COCCn1c(-c2ccc(OC(F)(F)C(F)C(F)(F)F)cc2)nc2c1c(=O)[nH]c(=O)n2CC(C)C (centres undefined) | - | - | - | ? | 28µM | 21µM
CCOc1ccc(N/C(N)=N/c2nc(CSc3nnnn3-c3ccccc3)cc(=O)[nH]2)cc1 | - | - | - | ? | - | 16µM
CC(/C=N/NC(=O)c1c(Br)cnn1C)=C\c1ccccc1 | - | -52 | - | ? | - | -
COc1cccc(CNC(=O)Nc2cc(C(=O)NCc3cccc(F)c3)ccc2N2CCCC2)c1 | - | . | . | ? | ? | ?
NC(=O)COc1ccc(-c2noc(COc3ccccc3[N+](=O)[O-])n2)cc1 | - | - | - | - | - | -
CCOC(=O)CSCC(=O)N1N=C(c2cccs2)CC1c1ccc(F)cc1 (centres undefined) | - | - | - | ? | - | 15µM
O=c1[nH][nH]c2cc([N+](=O)[O-])ccc12 | - | - | - | 3.7µM | . | 3.7µM
C=CCn1c(SCN2C(=O)c3ccccc3C2=O)nc2ccc(Cl)cc2c1=O | - | - | - | 18µM | - | 18µM
CCc1ccc(NC(=O)N(CCCN2CCOCC2)C(C)c2cc3cccc(OC)c3o2)cc1 (centres undefined) | - | - | -53 | ? | - | ?
Cn1nc(C(=O)Nc2nc(-c3ccc(F)cc3)cs2)ccc1=O | - | ? | - | 6.5µM | - | ?
CCCCn1nnnc1C(c1ccccc1)N1CCN(c2c(Cl)cncc2Cl)CC1 (centres undefined) | - | - | - | 16µM | - | ?
Cc1cc(C)c(C2C(C#N)=C(N)Oc3n[nH]c(C)c32)cc1CN1CCCC1 (centres undefined) | - | - | -112 | - | - | -
